From PubChem BioAssay (NCATS)
Inconclusive results are not listed. Calls of active or inactive are those of the source. Unless noted, the call rests on the fitted dose curve; in most records, active means well fitted curve in the direction sought with a large enough effect; inconclusive means small, poorly fitted or top-dose-only effect, or another doubt; inactive means no such curve, though single readings can be large; an effect the other way counts as inactive or inconclusive.

Assays:
[1] = qHTS of pediatric cancer cell lines to identify multiple opportunities for drug repurposing: Primary screen for TC32 cells (AID 1347089); further: nearly all actives have a fitted effect of over 60% in size
Outline: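 Luminescent CellTiter-Glo read-out of metabolically active TC32 cells after 48 h compound exposure. Primary: MIPE 11-point, 0.78 nM–46 µM; NPC 8-point, 0.59 nM–46 µM. Confirmatory: 11-point dilutions.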

[2] = qHTS of pediatric cancer cell lines to identify multiple opportunities for drug repurposing: Primary screen for DAOY cells (AID 1347090); further: series mostly up to about 46 µM; nearly all actives have a fitted effect of over 55% in size
Outline: (§1)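 Eight- or eleven-point concentration series, 48 h treatment at 37 degrees C in growth media; readout CellTiter-Glo luminescence. Potency and efficacy were taken from the concentration-response curves.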

[3] = qHTS of pediatric cancer cell lines to identify multiple opportunities for drug repurposing: Primary screen for SJ-GBM2 cells (AID 1347091); further: potency means the concentration at half of the fitted maximal effect
Outline: as §1

[4] = qHTS of pediatric cancer cell lines to identify multiple opportunities for drug repurposing: Primary screen for A673 cells (AID 1347092); further: nearly all actives have a fitted effect of over 45% in size; further: potency means the concentration at half of the fitted maximal effect
Outline: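 A673 cells (500-1,000 cells/well in growth media) were pre-incubated 5 h at 37 degrees C, then exposed to compounds for 48 h. Viability was read as CellTiter-Glo luminescence; concentration-response curves came directly from the primary screen.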

[5] = qHTS of pediatric cancer cell lines to identify multiple opportunities for drug repurposing: Primary screen for SK-N-MC cells (AID 1347093); further: potency means the concentration at half of the fitted maximal effect
Outline: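 Metabolically active cells were quantified by ATP-dependent luminescence (CellTiter-Glo, 15 min at room temperature) following 48 h treatment. Cells had been plated at 500-1,000 per well and settled for 5 h beforehand.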

[6] = qHTS of pediatric cancer cell lines to identify multiple opportunities for drug repurposing: Primary screen for BT-37 cells (AID 1347094); further: potency means the concentration at half of the fitted maximal effect
Outline: (§2)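 Luminescence from CellTiter-Glo served as readout of metabolically active cells after 48 h compound exposure. Titrations: MIPE 11-point, from 0.78 nM; NPC 8-point, from 0.59 nM (final). Concentration-response curves came straight from the primary screen.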

[7] = qHTS of pediatric cancer cell lines to identify multiple opportunities for drug repurposing: Primary screen for NB-EBc1 cells (AID 1347095)
Outline: as §2

[8] = qHTS of pediatric cancer cell lines to identify multiple opportunities for drug repurposing: Primary screen for U-2 OS cells (AID 1347096); further: nearly all actives have a fitted effect of over 50% in size
Outline: (§3)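 Cells (500-1,000/well) in growth media were settled 5 h at 37 degrees C, then given compounds for 48 h. Viability was read as CellTiter-Glo luminescence. Primary runs used MIPE at 11 points (0.78 nM-46 µM) and NPC at 8 points (0.59 nM-46 µM); follow-ups used 11 points.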

[9] = qHTS of pediatric cancer cell lines to identify multiple opportunities for drug repurposing: Primary screen for Saos-2 cells (AID 1347097); further: nearly all actives have a fitted effect of over 40% in size; further: potency means the concentration at half of the fitted maximal effect
Outline: as §2

[10] = qHTS of pediatric cancer cell lines to identify multiple opportunities for drug repurposing: Primary screen for SK-N-SH cells (AID 1347098); further: nearly all actives have a fitted effect of over 65% in size; further: potency means the concentration at half of the fitted maximal effect
Outline: (§4)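 Cells (500-1,000/well) rested 5 h, then received compounds for 48 h; metabolically active cells were measured by CellTiter-Glo luminescence. Final concentrations spanned up to 46 µM (MIPE, 11-point) or 0.59 nM-46 µM (NPC, 8-point) in primary screens, 11-point in follow-ups.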

[11] = qHTS of pediatric cancer cell lines to identify multiple opportunities for drug repurposing: Primary screen for NB1643 cells (AID 1347099); further: nearly all actives have a fitted effect of over 50% in size; further: potency means the concentration at half of the fitted maximal effect
Outline: as §2

[12] = qHTS of pediatric cancer cell lines to identify multiple opportunities for drug repurposing: Primary screen for LAN-5 cells (AID 1347100); further: potency means the concentration at half of the fitted maximal effect
Outline: as §3

[13] = qHTS of pediatric cancer cell lines to identify multiple opportunities for drug repurposing: Primary screen for BT-12 cells (AID 1347101); further: nearly all actives have a fitted effect of over 25% in size; further: potency means the concentration at half of the fitted maximal effect
Outline: as §4

[14] = qHTS of pediatric cancer cell lines to identify multiple opportunities for drug repurposing: Primary screen for Rh18 cells (AID 1347102); further: nearly all actives have a fitted effect of over 65% in size
Outline: as §3

[15] = target: T1, Tyrosine-protein phosphatase non-receptor type substrate 1 (Homo sapiens) + Leukocyte surface antigen CD47 (Homo sapiens) (UniProt P78324+Q08722); assay: CD47-SIRPalpha protein protein interaction - LANCE assay qHTS validation (AID 1347057; active means well fitted curve in the direction sought with a large enough effect in the signal ratio, with a control signal flat, not every such curve was filed as active; the % refers to the signal ratio; further: series mostly up to about 38 µM)
Outline: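 Inhibition of soluble CD47/SIRPalpha ectodomain association by titrated compounds, measured as 665/615 nm time-resolved FRET ratio after sequential 30 min room-temperature incubations.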

[16] = target: T1, Tyrosine-protein phosphatase non-receptor type substrate 1 (Homo sapiens) + Leukocyte surface antigen CD47 (Homo sapiens); assay: CD47-SIRPalpha protein protein interaction - Alpha assay qHTS validation (AID 1347059);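 further: bead proximity luminescence from CD47 binding SIRPalpha after compound preincubation with SIRPalpha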
Outline: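 In PBS (pH 7.4) with 0.05% IGEPAL CA-630, compound is preincubated with biotin-Avi-SIRPalpha ectodomain before His-CD47 ectodomain and affinity beads are added. Light-protected room-temperature incubations; AlphaScreen readout.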

[17] = target: Parathyroid hormone/parathyroid hormone-related peptide receptor (Homo sapiens) (UniProt Q03431); assay: qHTS for PTHR1 Agonists: Optimization Screen against the NCGC LOPAC library (AID 1347079);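 further: GloSensor cAMP luminescence in HEK-293 GP2 cells expressing human PTHR1 with IBMX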
Outline: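 HEK-293 GP2 cells, PTHR1 + GloSensor cAMP; 3000 cells/well, o/n. Luciferin + IBMX 0.5mM each (stock), 1 hr 37C. Cpd titration, 1 hr 37C. Lum after 15 min RT. Ctrl M-PTH(1-15) top 10uM.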

[18] = qHTS of pediatric cancer cell lines to identify multiple opportunities for drug repurposing: Primary screen for OHS-50 cells (AID 1347103); further: nearly all actives have a fitted effect of over 40% in size; further: potency means the concentration at half of the fitted maximal effect
Outline: as §4

[19] = qHTS of pediatric cancer cell lines to identify multiple opportunities for drug repurposing: Primary screen for RD cells (AID 1347104); further: nearly all actives have a fitted effect of over 55% in size
Outline: as §2

[20] = target: T1, Tyrosine-protein phosphatase non-receptor type substrate 1 (Homo sapiens) + Leukocyte surface antigen CD47 (Homo sapiens); assay: CD47-SIRPalpha protein protein interaction - HTRF assay qHTS validation (AID 1347058; active means well fitted curve in the direction sought with a large enough effect in the signal ratio, not every such curve was filed as active; the % refers to the signal ratio; further: series mostly up to about 38 µM)
Outline: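 Soluble extracellular domains (6His-CD47, Avi-tag-biotinylated SIRPalpha) in PBS pH 7.4 with 0.05% IGEPAL CA-630. Compounds were preincubated 30 min at RT with CD47 and anti-His-Eu, then SIRPalpha and SAV-XL665 were added. TR-FRET 665/615 ratio.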

Measured: Potency

Sequence of Parathyroid hormone/parathyroid hormone-related peptide receptor (Homo sapiens) (Q03431 whole entry, looked up): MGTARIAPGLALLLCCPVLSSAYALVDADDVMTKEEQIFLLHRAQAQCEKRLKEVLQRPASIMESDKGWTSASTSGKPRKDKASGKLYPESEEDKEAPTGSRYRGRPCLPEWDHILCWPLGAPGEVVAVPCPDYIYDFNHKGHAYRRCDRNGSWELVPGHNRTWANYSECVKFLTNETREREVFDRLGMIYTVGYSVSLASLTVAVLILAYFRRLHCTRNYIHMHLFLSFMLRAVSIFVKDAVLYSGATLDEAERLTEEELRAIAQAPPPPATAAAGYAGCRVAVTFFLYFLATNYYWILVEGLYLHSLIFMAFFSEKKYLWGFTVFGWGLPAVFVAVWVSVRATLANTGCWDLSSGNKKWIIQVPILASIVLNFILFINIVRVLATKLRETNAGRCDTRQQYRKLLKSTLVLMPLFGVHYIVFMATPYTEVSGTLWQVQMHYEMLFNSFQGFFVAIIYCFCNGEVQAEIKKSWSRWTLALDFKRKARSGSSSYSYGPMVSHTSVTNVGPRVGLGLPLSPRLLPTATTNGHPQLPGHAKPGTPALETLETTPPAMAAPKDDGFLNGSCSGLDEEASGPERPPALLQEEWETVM
T1 sequence (P78324 whole entry, looked up, the tested form may be a part): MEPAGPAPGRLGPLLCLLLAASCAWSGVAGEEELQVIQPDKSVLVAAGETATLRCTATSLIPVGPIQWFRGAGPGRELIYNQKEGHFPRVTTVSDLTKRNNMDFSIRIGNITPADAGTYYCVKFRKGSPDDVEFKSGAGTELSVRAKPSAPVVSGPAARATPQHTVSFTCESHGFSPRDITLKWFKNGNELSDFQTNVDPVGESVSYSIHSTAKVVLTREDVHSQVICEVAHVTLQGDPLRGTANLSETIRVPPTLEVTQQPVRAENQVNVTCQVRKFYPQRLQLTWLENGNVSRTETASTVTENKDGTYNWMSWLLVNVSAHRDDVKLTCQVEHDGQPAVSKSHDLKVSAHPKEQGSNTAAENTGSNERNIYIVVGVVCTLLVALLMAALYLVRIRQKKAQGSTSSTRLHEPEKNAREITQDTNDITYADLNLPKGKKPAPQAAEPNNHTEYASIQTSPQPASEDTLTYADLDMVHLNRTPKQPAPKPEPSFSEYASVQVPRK
T1 sequence (Q08722 whole entry, looked up, the tested form may be a part): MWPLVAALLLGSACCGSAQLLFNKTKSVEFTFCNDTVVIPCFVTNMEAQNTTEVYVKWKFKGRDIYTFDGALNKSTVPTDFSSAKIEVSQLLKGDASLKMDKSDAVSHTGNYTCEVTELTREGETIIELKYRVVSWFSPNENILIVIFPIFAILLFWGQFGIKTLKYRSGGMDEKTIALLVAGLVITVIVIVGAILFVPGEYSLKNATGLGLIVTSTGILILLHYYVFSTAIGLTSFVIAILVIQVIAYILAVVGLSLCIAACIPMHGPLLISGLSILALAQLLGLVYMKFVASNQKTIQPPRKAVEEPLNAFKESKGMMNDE

CC(C)(C#N)c1cc(Cn2cncn2)cc(C(C)(C)C#N)c1
inactive: [1] | [2] | [3] | [4] | [5] | [6] | [7] | [8] | [9] | [10] | [11] | [12] | [13] | [14]

Nc1nc(N)c2nc(CNc3ccc(C(=O)NC(CCC(=O)O)C(=O)O)cc3)cnc2n1 (stereo not drawn)
inactive: [15] | [16] | [17] | [2] | [8] | [9] | [11] | [14]
active: [3] 0.0833 µM | [5] 0.0166 µM | [6] 0.0485 µM | [13] 0.0485 µM

COc1c(N2CCNC(C)C2)c(F)cc2c(=O)c(C(=O)O)cn(C3CC3)c12 (stereo not drawn)
inactive: [1] | [2] | [3] | [4] | [5] | [6] | [7] | [8] | [9] | [10] | [11] | [12] | [13] | [14] | [18] | [19]

CN(C)CCc1c[nH]c2ccc(C[C@H]3COC(=O)N3)cc12
inactive: [1] | [2] | [3] | [4] | [5] | [6] | [7] | [8] | [9] | [10] | [11] | [12] | [13] | [14] | [18]

CCN(C)C(=O)Oc1cccc([C@H](C)N(C)C)c1
inactive: [1] | [2] | [3] | [4] | [5] | [6] | [7] | [8] | [9] | [10] | [11] | [12] | [13] | [14] | [18] | [19]

CC[C@H](NC(C)C)[C@H](O)c1ccc(O)c2[nH]c(=O)ccc12
inactive: [1] | [2] | [3] | [4] | [5] | [6] | [7] | [8] | [9] | [10] | [11] | [12] | [13] | [14] | [18] | [19]

Cc1ccc(S(=O)(=O)N[C@@H](Cc2ccccc2)C(=O)CCl)cc1
inactive: [15] | [20] | [16] | [17] | [1]
active: [3] 9.35 µM | [4] 14.8 µM | [5] 7.43 µM | [6] 24.3 µM | [9] 9.35 µM | [10] 21.5 µM | [11] 20.9 µM | [12] 16.6 µM

NNC(=O)c1ccncc1
inactive: [1] | [2] | [3] | [4] | [5] | [6] | [7] | [8] | [9] | [10] | [11] | [12] | [13] | [14] | [18] | [19]

COc1cc2ncnc(Nc3cccc(Cl)c3)c2cc1OC
active: [10] 8.57 µM | [11] 0.372 µM | [18] 24.3 µM
inactive: [15] | [16]

O=C(O)c1cn(C2CC2)c2cc(N3CCNCC3)c(F)cc2c1=O
inactive: [1] | [2] | [3] | [4] | [5] | [6] | [7] | [8] | [9] | [10] | [11] | [12] | [13] | [14] | [18] | [19]

O=NN(CCCl)C(=O)NC1CCCCC1
inactive: [1] | [2] | [3] | [4] | [5] | [6] | [7] | [8] | [9] | [10] | [11] | [12] | [13] | [14] | [18]

CC(C)NCC(O)c1ccc(NS(C)(=O)=O)cc1 (stereo not drawn)
active: [5] 10.5 µM
inactive: [15] | [20] | [16] | [17] | [3] | [6] | [8] | [9] | [10] | [11] | [12] | [13] | [14] | [18] | [19]

NC(=O)c1cccc(N)c1
inactive: [15] | [20] | [16] | [17] | [1] | [2] | [3] | [4] | [7] | [8] | [9] | [10] | [11] | [12] | [13] | [14]

CCN(CC)CC#CCOC(=O)C(O)(c1ccccc1)C1CCCCC1 (stereo not drawn)
inactive: [17] | [1] | [2] | [4] | [5] | [6] | [8] | [9] | [10] | [11] | [14] | [19]
